# In publication PMC4336329 (PLoS ONE, 2015):
# Hit rate of the full screen: of about 310,000 compounds, about 14,000 (4.5%) showed an effect of 50% or more. Effects have a minus sign here. The sample as a whole holds a higher share of strong results than the screen did.
# Molecular target: human ether-à-go-go-related gene (hERG) potassium channel (human, UniProt Q12809)
# Assay: primary screen, population patch clamp on CHO cells stably expressing hERG; higher = less effect of the substance
# 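Note: peak tail current of the secondary pulse compared with the same well before compound.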
# human ether-à-go-go-related gene (hERG) potassium channel, sequence (Q12809 whole entry, looked up): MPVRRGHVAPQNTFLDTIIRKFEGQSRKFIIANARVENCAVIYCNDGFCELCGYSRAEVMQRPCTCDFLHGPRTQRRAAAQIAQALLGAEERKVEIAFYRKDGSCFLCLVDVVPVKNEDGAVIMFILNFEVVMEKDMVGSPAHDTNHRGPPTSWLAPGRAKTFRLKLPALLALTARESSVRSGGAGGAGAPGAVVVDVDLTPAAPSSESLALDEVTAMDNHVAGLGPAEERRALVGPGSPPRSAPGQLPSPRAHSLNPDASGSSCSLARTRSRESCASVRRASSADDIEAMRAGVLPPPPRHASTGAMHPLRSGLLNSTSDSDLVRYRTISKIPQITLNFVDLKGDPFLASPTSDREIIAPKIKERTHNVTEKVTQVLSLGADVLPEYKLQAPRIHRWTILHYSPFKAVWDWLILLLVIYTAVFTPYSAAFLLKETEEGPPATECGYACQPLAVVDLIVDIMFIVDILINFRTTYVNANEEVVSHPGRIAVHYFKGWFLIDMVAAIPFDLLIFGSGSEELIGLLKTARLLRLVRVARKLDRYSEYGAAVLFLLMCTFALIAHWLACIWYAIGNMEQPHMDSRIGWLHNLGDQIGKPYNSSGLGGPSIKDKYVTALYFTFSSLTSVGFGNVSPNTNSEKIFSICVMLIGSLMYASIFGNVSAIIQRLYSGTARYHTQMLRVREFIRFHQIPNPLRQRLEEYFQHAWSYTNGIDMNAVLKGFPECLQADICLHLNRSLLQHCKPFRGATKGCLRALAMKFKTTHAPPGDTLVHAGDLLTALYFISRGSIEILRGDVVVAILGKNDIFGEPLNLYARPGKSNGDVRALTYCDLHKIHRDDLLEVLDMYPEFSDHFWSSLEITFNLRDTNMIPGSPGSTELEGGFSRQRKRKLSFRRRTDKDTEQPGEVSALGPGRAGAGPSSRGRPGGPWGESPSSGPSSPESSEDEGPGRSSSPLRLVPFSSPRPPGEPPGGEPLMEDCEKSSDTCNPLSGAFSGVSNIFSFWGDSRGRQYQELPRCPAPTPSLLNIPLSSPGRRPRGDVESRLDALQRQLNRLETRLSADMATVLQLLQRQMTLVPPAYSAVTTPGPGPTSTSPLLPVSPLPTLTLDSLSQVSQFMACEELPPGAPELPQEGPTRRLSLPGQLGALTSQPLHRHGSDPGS
row,Compound,"hERG current change (%, negative = inhibition) at 10uM [%]"
1,O=C(Nc1ccc(NC(=O)c2ccc([N+](=O)[O-])o2)cc1Cl)c1ccco1,9.42
2,Cc1cc(C(=O)COc2ccccc2[N+](=O)[O-])c(C)n1-c1cccc(S(=O)(=O)N2CCOCC2)c1,-9.82
3,CN1CCN(S(=O)(=O)c2ccc(NC(=O)c3cccs3)cc2)CC1,-11.3
4,COc1cccc(NC(=O)CSc2nc3c([nH]c4ccccc43)c(=O)n2C)c1,16.4
5,CC(=O)NC(Cc1cc(C)ccc1C)C(=O)N1CCN(C(=O)c2ccccc2Br)CC1 (stereo not drawn),-0.358
6,COc1cc2c(cc1Cl)/C(=C\CCN(C)C)c1ccccc1S2.O=S(=O)(O)O,-35.4
7,CCN(c1ccc(NC(=O)COC(=O)CCC(=O)c2ccc(F)cc2)cc1)C(C)C,-4.95
8,N#C/C(=C\c1ccc(-c2ccccc2[N+](=O)[O-])o1)C(N)=O,24.6
9,COc1cccc(NC(=O)COC(=O)c2ccccc2C(=O)N2CCN(c3ccccc3)CC2)c1,-11.8
10,CCOC(=O)Oc1ccc2oc(=O)cc(C)c2c1,15.9
11,O=[N+]([O-])c1ccc(N2CCN(C(=S)Nc3cccc(F)c3)CC2)cc1,-52
12,C=CCCC(=O)Nc1nc(C)c(-c2csc(Nc3ccccc3OC)n2)s1,3.6
13,COc1ccc(C2Nc3ccccc3C(=O)N2Cc2ccccc2)cc1CN1CCOCC1 (stereo not drawn),-63.5
14,CCC1CCCN1Cn1cnc2c([nH]c3ccc(Cl)cc32)c1=O (stereo not drawn),-71.5
15,COC(=O)CCC(=O)N1CCCC(CNS(=O)(=O)c2ccc(OC)cc2)C1 (stereo not drawn),39.4
16,CC(C)=CCCC(C)CN1CCC(N2CCC(C(=O)N3CCOCC3)CC2)CC1 (stereo not drawn),-60.4
17,COCCNC(=O)CCn1nc(-c2ccc(C)cc2)ccc1=O,-34.4
18,Cc1ccc(C(=O)C[n+]2ccc3ccccc3c2)cc1.[Br-],-33.6
19,COc1ccc(NC(C)=O)cc1C#N,19.3
20,O=c1[nH]c(=O)n(-c2ccc(Cl)cc2)c(O)c1C=NCCN1CCCCC1,2.13

row,Compound,"hERG current change (%, negative = inhibition) at 10uM [%]"
1,C=CCNC(=O)/C(=C/c1cn(-c2ccccc2)nc1-c1cccc([N+](=O)[O-])c1)NC(=O)c1ccccc1,-3.58
2,CCOc1ccccc1NC(=O)COc1ccc(S(=O)(=O)N2CCCC2)cc1,-4.32
3,Cc1ccc2nc(NCCC(=O)O)nc(-c3ccccc3)c2c1,3.76
4,CN1C[C@@H]2C(c3ccc(Cl)nc3)C3(c4ccc(C#N)cc4)CC2(C3)[C@H]1c1ccccc1 (stereo partly drawn),-54.9
5,CCOc1cc2[nH]c(=S)n(CCCOC)c(=O)c2cc1OCC,-12.1
6,O=C(CN1C(=O)NC2(CCCCCC2)C1=O)N1CCC(Cc2ccccc2)CC1,-24.4
7,O=C(NCCc1csc(-c2cccc(F)c2)n1)c1ccco1,-4.61
8,Cc1cc2nc(C)n(CCCN)c2cc1C.Cl,-0.0557
9,COc1ccc(C(=O)OCCNC(=O)c2c(Cl)nc3ccccn23)cc1.Cl,-6.58
10,CC(C)=CC(=O)N1CCC(N2CCC(C(=O)N3CCOCC3)CC2)CC1,28.3
11,O=C(Cn1cnc2c(nnn2Cc2ccccc2F)c1=O)N1CCN(c2ccccc2)CC1,-31.2
12,CCOc1ccc(C(=O)NCC(=O)Nc2ccncc2)cc1OCC,4.58
13,COc1ccc(CNCCc2ccc(Cl)cc2Cl)cc1,-22.2
14,COc1ccc2c(c1)CC/C(=C\C=C\c1ccccc1OC)C2=O,8.8
15,CN(C)c1nc(N(C)C)nc(N(C#N)CCCl)n1,8.89
16,CC(C)CCOc1ccc(NC(=O)C2OC3OC(C)(C)OC3C3OC(C)(C)OC23)cc1 (stereo not drawn),20.5
17,O=C(c1cc2cc(Br)ccc2[nH]1)N1CCc2ccccc21,14
18,CCN(CC)CCCNC(=O)c1cc2c(=O)n(CC)c3ccccc3c2s1,-14.9
19,COCCC(=O)N1CCC(C(=O)Nc2ccc(Oc3ccccc3)nc2)CC1,17.6
20,Cc1ccc(CN(C(=O)COc2ccc(C)c(C)c2)C2CCS(=O)(=O)C2)o1 (stereo not drawn),-53.6

row,Compound,"hERG current change (%, negative = inhibition) at 10uM [%]"
1,N#Cc1ccccc1/C=N/Nc1nc(-c2ccccc2)c2cc(Cl)ccc2n1,-46.3
2,Cn1c(OCc2cccnc2)nc2c1c(=O)n(Cc1ccc(Br)cc1)c(=O)n2C,-57.3
3,Cc1cc(N2CCN(c3ccccc3)CC2)n2ncnc2n1,-31.2
4,CCN1CCCC1CNC(=O)c1cc2c(=O)n(C)c3ccccc3c2n1C (stereo not drawn),-18.5
5,CC1(C)Cc2c(cnn2-c2cccc(F)c2)C(NC(=O)Cn2cccn2)C1 (stereo not drawn),-11.5
6,CCCNS(=O)(=O)c1ccc2c(c1)CCCN2C(C)=O,-4.81
7,CC(C(=O)Nc1cc([N+](=O)[O-])ccc1Cl)N1CCN(c2ccccc2)CC1 (stereo not drawn),12.3
8,COc1ccc(C(CCNCc2ccc(N(C)C)cc2)c2ccccc2)cc1 (stereo not drawn),-72.2
9,CCN1CCN(Cc2ccc(NC(=O)Nc3ccc(SC)cc3)cc2)CC1,-44.5
10,O=C(CSCc1ccccc1)Nc1ccc(S(=O)(=O)N2CCOCC2)cc1,-17.7
11,CCCCC1C2=C(CC(C)(C)CC2=O)OC2=C1C(=O)CC(C)(C)C2,-9.48
12,Cc1ccc(-n2cc(CN3CCC(O)(c4ccccn4)CC3)c(-c3ccc(F)cc3)n2)cc1,-56.7
13,CCN1CCN(Cc2ccc(NC(=O)c3ccc(C)c(NC(=O)N4CCNC4=O)c3)cc2C(F)(F)F)CC1,1.09
14,COc1ccc(N2CCC(CNC(=O)Nc3ccc(C)c(C)c3)C2)cc1 (stereo not drawn),11.4
15,Cc1ccc(S(=O)(=O)Oc2ccc(/C=N/NC(=O)c3c(Cl)cnn3C)cc2)cc1,-8.14
16,COC(=O)c1cc(S(=O)(=O)NCCc2ccc(C)cc2)c[nH]1,-9.92
17,O=C(/C=C/c1ccc(F)cc1)N1CCCc2ccccc21,-62.7
18,COc1ccc(C(=O)N2CCN(c3ncccn3)CC2)cc1S(=O)(=O)N1CCOCC1,6.96
19,CC(C)=CCCC(C)CN1CCC(N2CCC(C(=O)N3CCCC3)CC2)CC1 (stereo not drawn),-74.8
20,O=C1NC(=S)N/C1=C/c1cc([N+](=O)[O-])ccc1N1CCOCC1,-62.9
